Results filed as inconclusive are left out. Where a call stands in place of a potency, no number is given. Activity calls are given as the source filed them. The call rests on the fitted dose curve; in most records, active means well fitted inhibition curve with a large enough effect; inconclusive means small, poorly fitted or top-dose-only effect; inactive means flat fitted curve, though single readings scatter.
Experiment: P-glycoprotein substrates identified in KB-8-5-11 adenocarcinoma cell line, qHTS therapeutic library screen (AID 1346987); further: nearly all actives have a fitted effect of over 65% in size
Conditions: KB-8-5-11 (P-gp overexpressing) viability, CellTiter-Glo, 72 h; series mostly up to 44.5 µM
How it was run: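 Compounds are pinned in dose-response onto KB-8-5-11 cells (500 cells/well, colchicine-free medium) and left 72 h at 37 degree C. CellTiter-Glo luminescence then yields AC50 values.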

SMILES	Potency	outcome	activity change, negative = cytotoxicity
C/C=C(\C)C(=O)OC1C(C)C2(O)C3C=C(C)C(=O)C3CC(CO)=CC2C2C(C)(C)C12OC(C)=O (centres undefined)	inactive		
N[C@@H](CC(=O)Nc1ccc(Oc2cc(F)c(F)cc2Br)cc1)C(=O)O	inactive		
COc1cc(C[C@@]2(O)CO[C@@H](c3ccc(O[C@@H]4O[C@H](CO)[C@@H](O)[C@H](O)[C@H]4O)c(OC)c3)[C@H]2CO)ccc1O	inactive		
CC[C@H](NC(=O)c1c(O)c(-c2ccccc2)nc2ccccc12)c1ccccc1	inactive		
C[C@H]1/C=C/C=C/C=C/C=C/C=C/[C@@H](O)[C@H](C(=O)O)[C@H](O)C[C@H](O)CCC[C@H](O)C[C@H](O)C[C@H](O)[C@@H](C)C(=O)O[C@@H]1C	inactive		
CC1=C(C)C(=O)OC(C(C)C2C(O)CC3C4C5OC5C5(O)CC(OC6OC(CO)C(OC7OC(C)C(O)C(O)C7O)C(O)C6O)CC(O)C5(C)C4CCC32C)C1 (centres undefined)	inactive		
CC1CCC2(NC1)OC1C(O)C3C4CCC5CC(O[C@@H]6O[C@H](CO)[C@@H](O)[C@H](O)[C@H]6O[C@@H]6O[C@@H](C)[C@H](O)[C@@H](O)[C@H]6O)CCC5(C)C4CCC3(C)C1C2C (some centres undefined)	inactive		
OC[C@H]1O[C@@H](OCCc2ccccc2)[C@H](O)[C@@H](O)[C@@H]1O	inactive		
COC(=O)C[C@H]1C(C)(C)[C@H](OC(=O)C(C)C)C2CC3=C4CC(=O)O[C@@H](c5ccoc5)[C@]4(C)CCC3[C@@]1(C)C2=O (some centres undefined)	inactive		
CC/C=C\C(O)C(O)C1=C(C)C(=O)C2(O1)C(=O)NC(OC)(C(=O)c1ccccc1)C2O (centres undefined)	inactive		
C=C1CC[C@]2(C(=O)O[C@@H]3O[C@H](CO)[C@@H](O)[C@H](O)[C@H]3O)CC[C@]3(C)C(=CCC4[C@@]5(C)C[C@H](O)[C@@H](O[C@@H]6O[C@H](C(=O)O)[C@@H](O)[C@H](O)[C@H]6O)[C@](C)(C=O)C5CC[C@]43C)C2C1 (some centres undefined)		inactive [at 9.29 µM]	
CC(C)=C1C[C@@]2(C)C(=CC1=O)CC[C@@H](O)[C@@H]2C	inactive		
CCC1=C(C)C(=O)C(C)CC12C(=O)CCC2C(=O)O (centres undefined)	inactive		
O=C(NC1CCN(CC(F)(F)F)CC1)c1ccc(-c2cccc(F)c2)nc1	inactive		
COc1cc(C(CO)CO[C@@H]2O[C@H](CO)[C@@H](O)[C@H](O)[C@H]2O)ccc1O (some centres undefined)	inactive		
C[C@@H]1CC[C@]2(C(=O)O[C@@H]3O[C@H](CO[C@@H]4O[C@H](CO)[C@@H](O)[C@H](O)[C@H]4O)[C@@H](O)[C@H](O)[C@H]3O)CC[C@]3(C)C(=CCC4[C@@]5(C)CC[C@H](O)[C@](C)(C(=O)O)C5CC[C@]43C)[C@@H]2[C@]1(C)O (some centres undefined)		inactive [at 9.29 µM]	
CC1=C2C(=O)C=C(CO[C@@H]3O[C@H](CO)[C@@H](O)[C@H](O)[C@H]3O)[C@@H]2[C@H]2OC(=O)[C@H](C)[C@@H]2[C@@H](O)C1	inactive		
C=C1CCC2[C@](C)(CO)CCC[C@@]2(C)[C@@H]1CCC1=CCOC1=O (some centres undefined)	inactive		
COc1cc(C(O)C2COC(c3ccc(OC4OC(CO)C(O)C(O)C4O)c(OC)c3)C2CO)ccc1O (centres undefined)	inactive		
C[C@@H]1O[C@@H](OC[C@H]2O[C@@H](OCc3ccccc3)[C@H](O)[C@@H](O)[C@@H]2O)[C@H](O)[C@H](O)[C@H]1O	inactive		

SMILES	Potency	outcome	activity change, negative = cytotoxicity
COC(=O)[C@]1(C)CCC[C@@]2(C)[C@@H]3CC[C@@H]4C[C@@]3(CC[C@@H]21)C[C@H]4C(=O)O	inactive		
COC(=O)[C@@H](NC(=O)[C@H](CC(C)C)NC(=O)N(Cc1ccccc1)C[C@@H](O)[C@H](Cc1ccccc1)NC(=O)OC(C)(C)C)C(C)C			-2.72% [at 9.29 µM] (inactive)
O=C(OC[C@H]1O[C@@H](Oc2ccccc2COC(=O)C2(O)C=CCCC2O)[C@H](O)[C@@H](O)[C@@H]1O)c1ccccc1 (some centres undefined)	inactive		
CN1CCc2cc(Cl)c(O)cc2[C@@H](c2cccc3c2OCC3)C1	inactive		
C[C@@H]1O[C@@H](O[C@H]2[C@@H]3C=CO[C@@H](O[C@@H]4O[C@H](CO)[C@@H](O)[C@H](O)[C@H]4O)[C@@H]3[C@@]3(CO)O[C@@H]23)[C@H](OC(=O)/C=C/c2ccc(O)cc2)[C@H](O)[C@H]1O	inactive		
CC1(C)CCC[C@@]2(C)[C@H]1[C@H](O)C=C(CO)[C@]2(O)CO	inactive		
CC12CC34CC(O)C5C(CO)(CO)CC(=O)CC5(C)C3CC1C2C4 (centres undefined)	inactive		
C=C1CC23CC1CCC2C12OC(=O)C(C)(C(O)CC1O)C2C3C(=O)O (centres undefined)	inactive		
CC(C)[C@](O)(c1ccc2cc(OC(F)F)c(OC(F)F)cc2c1)c1cn[nH]n1	inactive		
COc1c(O[C@@H]2O[C@H](CO)[C@@H](O)[C@H](O)[C@H]2O)c(CCC(=O)O)cc2ccoc12	inactive		
COc1ccc(C(=O)OC2C3C=COC(OC4OC(CO)C(O)C(O)C4O)C3C3(CO)OC23)cc1OC (centres undefined)	inactive		
CCC1OC(=O)C(C)CC(C)C(=O)/C(C)=C/C(C)C(=O)/C=C/C1(C)O (centres undefined)	inactive		
COc1cc(O)c2c(c1Cl)CC(C)OC2=O (centres undefined)	inactive		
CC1CCC23COC(=O)C2=CC(O)CC3C1(C)CCc1ccoc1 (centres undefined)	inactive		
C=C1C(=O)O[C@@H]2CC(C)=C([C@@H](C)CCCOC(C)=O)[C@@H](O)[C@H]12	inactive		
C/C=C/C(=O)OC1/C=C/C(O)C(OC(C)=O)CCC(=O)OC1C (centres undefined)	inactive		
CC(=O)OC(C)(C)/C=C/C(=O)[C@](C)(O)C1[C@H](O)C[C@@]2(C)[C@@H]3CC=C4[C@@H](C[C@H](O[C@@H]5O[C@H](CO)[C@@H](O)[C@H](O)[C@H]5O)C(=O)C4(C)C)[C@]3(C)C(=O)C[C@]12C (some centres undefined)	inactive		
C=C1CCC(OC(C)=O)C2(C)CC3OC(=O)C(C)=C3CC12 (centres undefined)	inactive		
CCCNCCOc1ccc(NC(=O)c2c[nH]c3c2C(=O)CCC3)cc1F	inactive		
